Assay results published in PubChem BioAssay (NCATS).
Where “and” joins values, the source holds several entries; their conditions need not be identical. Identical values can stand only once. Records with an inconclusive call do not appear. A call without a number means that no potency is given here. Calls of active or inactive are those of the source. Unless noted, calls follow the shape of the dose curve; as a rule, active = well fitted curve in the direction sought with a large enough effect in the repeat runs; inconclusive = weak or mixed curves; inactive = no such curve, though single readings can be large; an effect the other way counts as inactive or inconclusive.

Assays:
[1] = target: Calcium and integrin-binding protein 1 (Homo sapiens) (UniProt Q99828); assay: Primary qHTS for Identification of Calcium Integrin Binding Protein 1 (CIB1) Competitor (AID 1508620; active = well fitted curve in the direction sought with a large enough effect; an effect the other way counts as inactive or inconclusive); details: CIB1-GST / FITC-alphaIIb peptide fluorescence polarization; series mostly up to 114 µM
Chain of Calcium and integrin-binding protein 1 (Homo sapiens) (Q99828 whole entry, looked up): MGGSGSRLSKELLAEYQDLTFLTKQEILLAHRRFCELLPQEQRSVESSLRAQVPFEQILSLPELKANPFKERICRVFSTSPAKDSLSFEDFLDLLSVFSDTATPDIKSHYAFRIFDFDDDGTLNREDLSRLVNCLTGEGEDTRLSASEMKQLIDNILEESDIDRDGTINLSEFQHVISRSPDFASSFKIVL
Summary of the method: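 Fluorescence polarization competition: GST-tagged CIB1 (1 uM final) preincubated with compound 15 min at room temperature, then FITC-labelled alphaIIb peptide (100 nM final) added. After 15 min at room temperature, polarization read at Ex 480/Em 540.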

[2] = target: Cytochrome P450 2D6 (Homo sapiens) (UniProt P10635); assay: Cytochrome P450 family 2 subfamily D member 6 (CYP2D6) small molecule antagonists: luciferase biochemical (cell-free) qHTS assay (AID 1645840); details: P450-Glo CYP2D6 enzyme, luciferin luminescence, 1 h; series mostly up to 57.4 µM; also: nearly all actives have a fitted effect of over 55% in size
Chain of Cytochrome P450 2D6 (Homo sapiens) (P10635 whole entry, looked up): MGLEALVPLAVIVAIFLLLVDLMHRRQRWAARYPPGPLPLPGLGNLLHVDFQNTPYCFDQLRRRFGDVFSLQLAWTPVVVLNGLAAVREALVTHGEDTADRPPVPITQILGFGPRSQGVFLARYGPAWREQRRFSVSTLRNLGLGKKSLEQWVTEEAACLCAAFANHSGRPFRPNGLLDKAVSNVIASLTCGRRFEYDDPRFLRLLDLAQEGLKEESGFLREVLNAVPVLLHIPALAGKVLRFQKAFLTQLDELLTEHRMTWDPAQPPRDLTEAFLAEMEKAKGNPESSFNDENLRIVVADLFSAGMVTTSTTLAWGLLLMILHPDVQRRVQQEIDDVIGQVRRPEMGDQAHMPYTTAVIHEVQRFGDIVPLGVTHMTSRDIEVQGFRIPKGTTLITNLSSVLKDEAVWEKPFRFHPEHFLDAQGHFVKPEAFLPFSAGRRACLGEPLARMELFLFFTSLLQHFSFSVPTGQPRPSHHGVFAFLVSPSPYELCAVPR
Summary of the method: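 P450-Glo luminescent screen: recombinant CYP2D6 enzyme–proluciferin substrate mix preincubated with compound 10 min at room temperature, then NADPH regeneration added for 1 h at room temperature. Detection reagent added for 20 min; luciferin light read as relative luminescence units.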
Potency is read from the fitted curve at half-maximal effect.

| SMILES | Potency [1] | Potency [2] |
| --- | --- | --- |
| O=C(c1ccc(OC(F)F)c(C#Cc2ccccn2)c1)N1Cc2cccnc2C1 | inactive | 21.3 µM (active) |
| Cn1ncc(Cl)c1-c1cc(C(=O)NC(CN)Cc2ccc(F)c(F)c2)oc1Cl (centres undefined) | inactive | 12 µM (active) and 13.5 µM (active) |
| O=c1nc(-c2ccccn2)sc2ccccc12 | 28.2 µM (active) | inactive |
| CN(C)C(=O)NC1(c2ccccc2)CCN(CCC[C@]2(c3ccc(Cl)c(Cl)c3)CCCN(C(=O)c3ccccc3)C2)CC1 | inactive | 3.38 µM (active) |
| C[C@@H](N[C@H]1CCCC[C@@H]1NC(=O)c1ccc(Cl)cc1)c1cccc2ccccc12 | inactive | 0.756 µM (active) |
| CC(C)(C)c1ccc(C(=O)Nc2cn3cc(-n4ccnc4)ccc3n2)cc1 | inactive | inactive |
| C[C@H]1[C@H](/C=C/c2ccc(-c3ccccc3C#N)cn2)[C@@H]2[C@@H](C)OC(=O)[C@@H]2C[C@@H]1C | inactive | inactive |
| Cc1nc(-c2cn3c(n2)-c2ccc(-c4cnn(C(C)(C)C(N)=O)c4)cc2OCC3)n(C(C)C)n1 | inactive | inactive |
| CCN(c1cc(-c2ccc(CN3CCOCC3)cc2)cc(C(=O)NCc2c(C)cc(C)[nH]c2=O)c1C)C1CCOCC1 | inactive | 23.9 µM (active) |
| N#Cc1cc(C2=Nc3ccc(Br)cc3NC(=O)C2)ccn1 | inactive | 0.477 µM (active) |
| CNCc1cc(-c2ccccc2F)n(S(=O)(=O)c2cccnc2)c1 | inactive | 19 µM (active) |
| COC(=O)c1ccc2c(c1)nc(NC(=O)c1ccccc1)n2CCCc1ccccc1 | inactive | inactive |
